Shown are actives, neighbours in structure and some others; about 21% of the full set was active somewhere.
Pf growth 96h: P. falciparum growth inhibition at 96 hours | P. falciparum luciferase reporter growth, 96 h | Potency, µM (doses to about 28.7 µM), inactives show at the top dose activity change, negative = inhibition, actives largely listed as inhibitors | 6.9% of 320,000 active | AID 504834; note: potency is the fitted concentration of half-maximal effect; % is set by controls: 0 for no effect and ±100 for the full control effect
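Delayed-death screen, second-generation endpoint: infected erythrocytes, 2% hematocrit, 0.05% parasitemia final; 96 hours at 37 C, 5% CO2; luciferase detection reagent; luminescence decrease equals reduced growth.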
CHX counter: counter-screen for Shiga toxin inhibitors: cycloheximide protein synthesis inhibition; cell reporter, cycloheximide protein synthesis inhibition counterscreen; max response, %; 12% of 300,000 active; AID 2314; in the data active = max response mostly above about 13%, no sharp cut-off; inactive = mostly below about 14%; note: read at 38.3 µM for the half of the compounds with a filed dose; 0% is about no effect
Shiga inhibitor: blocks Shiga toxin action in Vero cells | Vero cells, Shiga toxin protein synthesis inhibition reporter | inhibition, % at 38.7 µM | 9.2% of 290,000 active | AID 2315; in the data active = inhibition mostly above about 28%, no sharp cut-off; inactive = mostly below about 43%; note: 0% is about no effect
Sm TGR inh: S. mansoni TGR enzyme inhibition | Q962Y6 | purified TGR, DTNB reduction, TNB absorbance 405 nm | Potency, µM (highest dose often 114 µM), for inactives: at the highest dose activity change, negative = inhibition, most hits filed as inhibitors | 3% of 360,000 active | AID 485364; note: potency is the fitted concentration of half-maximal effect; % is set by controls: 0 for no effect and ±100 for the full control effect; nearly all actives have a fitted effect of over 60% in size
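Kinetic colorimetric format: TGR-catalysed, NADPH-driven DTNB reduction monitored via TNB absorbance. Enzyme dispensed at 20 nM; compound exposure 15 min at room temperature before reaction start.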
Pf growth 48h: P. falciparum growth inhibition at 48 hours (one generation). Potency, µM (titrated, usually from 28.7 µM), inactives show at the highest dose activity change, negative = inhibition, usual class: inhibitors. P. falciparum luciferase growth in erythrocytes, 48 h. 5.9% of 310,000 active; note: potency is the fitted concentration of half-maximal effect; % is set by controls: 0 for no effect and ±100 for the full control effect
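Compounds are pin-transferred into medium, infected erythrocytes (2% hematocrit, 0.1% parasitemia final) are added, and plates sit one parasite generation at 37 C in 5% CO2. Detection reagent is then added and luminescence measured.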
NS1 inh: inhibitors of influenza NS1 protein function | Potency, µM (series often up to 46.1 µM), inactives show at the top dose activity, positive = more growth | 0.4% of 270,000 active; calls by dose curve; note: potency is the fitted concentration of half-maximal effect; actives are rising curves; nearly all actives have a fitted effect of over 50% in size
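A cell-based growth assay was used: compounds that relieve NS1-induced slow growth of budding yeast raise OD600. Assay medium was yeast nitrogen base with ammonium sulphate and -URA supplement, pH 6.0, with 2% galactose.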
* marks the source's active call; other numbers are inactive results; ? = inconclusive; / = no result given; [ ] = remark or other dose. Unless noted, calls come from the whole dose curve; as a rule, active = well fitted curve in the direction sought with a large enough effect; inconclusive = small, poorly fitted or top-dose-only effect, or another doubt; inactive = no such curve, though single readings can be large; an effect the other way counts as inactive or inconclusive.

SMILES	Pf growth 96h	CHX counter	Shiga inhibitor	Sm TGR inh	Pf growth 48h	NS1 inh
Cc1nnc(SC2CC(=O)N(c3ccccc3)C2=O)s1 (stereo unspecified)	156.3%	3.8	-0.2	2.51µM*	26.7%	-3.5%
COc1ccc(-c2[nH]ncc2CN(C)Cc2ccccn2)c(OC)c1	13.1µM*	1.4	21.2	-12.9%	0.0%	5.2%
CCOc1ccc(CCNC(=O)Cn2ncn3c(cc4sc(C)cc43)c2=O)cc1OCC	/	/	/	4.8%	/	/
COc1ccccc1NC(=S)NCCSc1ccc(Cl)cc1	?	-0.9	-13.8	3.3%	-18.7%	-0.5%
CC(=O)N1CCOc2ccc(S(=O)(=O)N3CC(C)CC(C)C3)cc21 (stereo unspecified)	9.28µM*	2.5	22.7	-2.2%	-21.2%	-2.9%
CCOC(=O)N1CCN(Cc2nnc(-c3ccccc3C)o2)CC1	0.738µM*	12.4	4.8	6.9%	18.7%	2.2%
Cc1ccc2nc(NC(=O)C3=NN(c4ccccc4)C(=O)CC3)sc2c1	-21.2%	8.5	31.4	-14.9%	30.5%	24.8%
CC1(C)N=C(N)N=C(N)N1c1ccccc1	0.738µM*	-4.5	-5.0	0.1%	/	1.9%
Cc1ccc(C)c(NC(=O)c2cc3ccccc3o2)c1	?	51.2*	75.2*	9.2%	134.2%	-25.1%
O=C(NCc1cccs1)c1ccc(Cl)c(S(=O)(=O)N2CCCC2)c1	?	7.8	-5.5	-6.4%	0.329µM*	/
O=C(Nc1cccc(C(F)(F)F)c1)C1(c2ccccc2)CC1	20.9%	-1.8	-7.3	-0.2%	16.3%	-5.5%
COc1ccc(N2CCN(C(=O)c3ccc(NS(=O)(=O)c4cccs4)cc3)CC2)cc1	?	26.8*	63.4*	6.9%	?	/
CC(=O)N1CCN(Cc2nc3cc(NC(=O)c4ccccc4)ccc3n2C)CC1	-12.1%	22.8	26.1	-10.0%	?	4.6%
Cc1ccc(C)c(NC(=S)N2CCN(c3ccccn3)CC2)c1	?	-0.4	-7.5	-19.7%	-6.5%	-4.9%
Nc1ccc(Br)c[n+]1Cc1cccc2cccnc12	10.4µM*	-3.7	-11.6	5.9%	?	-10.9%
O=C(Nc1nc2ccccc2[nH]1)c1cccc([N+](=O)[O-])c1	8.2%	46.6*	58.5*	-0.3%	0.0%	-0.4%
O=C(CN1CCCCCC1=O)N1CCN(S(=O)(=O)c2cccs2)CC1	-1.8%	0.0	3.6	1.3%	-7.7%	1.9%
O=C(C1CC1)N(Cc1nc2ccccc2c(=O)[nH]1)Cc1cccs1	-5.1%	-2.5	-4.9	-13.4%	1.85µM*	-3.7%
CN(C)/C=N/c1nc(-c2ccc3ccccc3c2)cs1	155.9%	46.7*	60.8*	?	87.6%	-38.6%
Cc1ccc(CSC2=NC(C)(C)Nc3ccccc32)c(C)c1	/	/	/	-8.7%	/	/
CCOC(=O)COc1nc2c(c(-c3ccco3)c1C#N)CCc1ccccc1-2	-7.5%	18.7	41.8*	0.4%	-11.1%	-6.4%
CCOC(=O)C1CCCN(Cc2nc(Cc3ccccc3Cl)no2)C1 (stereo unspecified)	?	-2.1	-3.6	9.8%	2.0%	-2.4%
Cc1nc(C(=O)N2CCc3c([nH]c4ccccc34)C2c2ccccn2)cs1 (stereo unspecified)	-13.7%	5.1	79.9*	-25.4%	18.2%	4.9%
CCOCCCNC(=O)C(c1ccccc1)N(Cc1ccc2c(c1)OCO2)C(=O)c1ccc(NC(C)=O)cc1 (stereo unspecified)	/	/	/	0.7%	/	/
Cc1cccc(NC(=O)COC(=O)CC2CCCC2)c1C	9.4%	/	/	-1.4%	25.3%	/
SMILES	Pf growth 96h	CHX counter	Shiga inhibitor	Sm TGR inh	Pf growth 48h	NS1 inh
CCOC(=O)C(C)Oc1ccc(=O)n(-c2ccccc2)n1 (stereo unspecified)	1.85µM*	-2.0	-4.6	-1.8%	-2.5%	1.1%
COc1ccc(/C=N/NC(=O)Cn2nnc3ccccc32)cc1OC	53.9%	22.4*	32.1*	-3.9%	4.9%	4.5%
CCC1(CC)Cc2ccccc2C(CC(=O)N2CCOCC2)=N1	?	-0.8	1.3	6.2%	/	0.2%
COc1ccc(N(C(=O)COc2c(C)cccc2C)S(=O)(=O)c2ccc(Cl)cc2)cc1	/	/	/	-0.3%	/	/
NC(=O)C1Cc2ccccc2CN1C(=O)c1nn(Cc2ccccc2)c(=O)c2ccccc12 (stereo unspecified)	5.86µM*	/	/	2.4%	9.28µM*	/
O=C(NCCCNC(=O)c1ccc(F)cc1)c1ccc(F)cc1	22.1%	-3.3	-3.6	-22.6%	16.8%	15.2%
Cc1ccc(C(CNC(=O)c2ccco2)N2CCN(C)CC2)cc1 (stereo unspecified)	12.9%	/	/	-9.5%	24.8%	/
COc1ccc(NC(=O)C(c2ccc(Cl)cc2)C(C)C)cn1 (stereo unspecified)	?	7.0	-8.2	3.7%	1.47µM*	-53.0%
Cc1[nH]nc(Nc2ccccc2)c1[N+](=O)[O-]	?	31.5*	52.9	0.0%	91.6%	-21.3%
O=C(Nc1ccccc1O)c1ccc([N+](=O)[O-])cc1	?	26.6*	78.0*	?	0.0%	-2.6%
Cc1ccc(NC(=O)Cc2sc(C)nc2-c2ccc(C)cc2)cc1	?	8.6	10.3	1.2%	-5.6%	-10.7%
CCc1noc(C)c1C(=O)NC1CCCc2c1cnn2-c1cc(C)cc(C)c1 (stereo unspecified)	-27.7%	33.7*	33.5	-9.0%	?	-5.6%
Clc1ccc(-c2csc(N/N=C/c3ccc4c(c3)OCO4)n2)cc1	?	1.8	-13.6	-2.0%	?	5.7%
Cc1ccc(NC(=O)c2sc3ncn(CC(=O)N4CCOCC4)c(=O)c3c2C)c(Br)c1	11.7µM*	-5.5	-4.8	-10.2%	17.8%	8.4%
CN(C)c1ccc(CNc2nc3ccccc3s2)cc1	-6.2%	34.5*	67.6*	5.2%	137.5%	-10.6%
CCCn1c(N)c(C(c2ccc(C(=O)OC)cc2)N2CCN(c3ccccc3)CC2)c(=O)[nH]c1=O (stereo unspecified)	0.0%	5.5	10.4	?	?	-34.7%
Cc1ccc(-c2ccc(CCC(=O)O)n2-c2ccc(C(=O)O)cc2)cc1	7.2%	10.8	36.4	14.1µM*	19.7%	4.8%
CC[C@H](C)[C@H](NC(=O)[C@H](Cc1ccc(O)cc1)NC(=O)[C@@H](NC(=O)[C@H](CCCNC(=N)N)NC(=O)[C@@H](N)CC(=O)O)C(C)C)C(=O)N[C@@H](Cc1cnc[nH]1)C(=O)N1CCC[C@H]1C(=O)N[C@@H](Cc1ccccc1)C(=O)N[C@@H](Cc1cnc[nH]1)C(=O)N[C@@H](CC(C)C)C(=O)N[C@@H](CC(C)C)C(=O)N[C@H](C(=O)N[C@@H](Cc1ccc(O)cc1)C(=O)N[C@@H](CO)C(=O)O)C(C)C	/	-4.8	1.8	/	/	/
CCOc1ccc(Oc2ccccc2NC(=O)C2=COCCO2)cc1	?	/	/	4.3%	?	/
CCN(C(=O)c1cc2cc(OC)ccc2oc1=O)c1cccc(C)c1	?	9.7	-4.3	0.1%	/	-8.4%
CC(C)Oc1ccc(CNC(=O)C2CCN(C(=O)N3CCOc4ccc(Cl)cc43)CC2)cc1	/	/	/	-8.9%	/	/
COc1ccc(/C(N)=N/OC(=O)CCCN2C(=O)c3ccccc3C2=O)cc1OC	7.4%	-3.0	17.2	-6.0%	-6.9%	/
Cc1nc2ccccc2c(=O)n1-c1ccc(NS(=O)(=O)c2ccc(F)cc2)cc1	?	/	/	4.3%	?	/
CCn1cnc2c1c(=O)n(Cc1cccc([N+](=O)[O-])c1)c(=O)n2Cc1ccccc1	?	-0.4	-9.9	-0.2%	8.28µM*	13.1%
CCCc1n(CC(O)COCC2CC=CCC2)c2ccccc2[n+]1C (stereo unspecified)	35.1%	0.9	-18.0	0.3%[57.1 µM]	?	-2.2%

Screening data as filed in PubChem.
